TDP1 cell CPT = DT40-hTDP1 cell growth loss with CPT; hit rate 12% among 420,000; chicken DT40 Tdp1-/-;hTDP1 cells + 20 nM CPT, ATP luminescence, 48 h; Potency, µM (series often up to 46.2 µM), for the others: at the top dose activity change, negative = growth inhibition, hits mostly inhibitors; AID 686979; also: potency is read from the fitted curve at half-maximal effect; nearly all actives have a fitted effect of over 55% in size
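Chicken DT40 Tdp1-/- cells complemented with human TDP1, 400 cells/well, exposed to compounds plus 20 nM camptothecin for at least 48 h at 37 C; viability read as ATP content by CellTiter-Glo luminescence.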
IL1B secr inh = inhibitors of inflammasome signaling (IL-1 beta secretion). hit rate 4.7% among 360,000. AID 743279. THP-1 LPS/ATP IL-1B secretion, AlphaLISA, 16 h; hits give low values. activity change, % at 57.5 µM; in the data active = activity change below about -50%; inconclusive = mostly about -30% to -49%
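Secreted IL-1B measured by AlphaLISA bead assay after 16 h compound exposure of THP-1 cells; compounds (final up to 57.5 uM) added 1 h before LPS (250 ng/mL) and ATP (1.25 mM) stimulation; lower signal means less secretion.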
DT40 TDP1 no CPT = qHTS for Inhibitors of human tyrosyl-DNA phosphodiesterase 1 (TDP1): qHTS in cells in absence of CPT; hit rate 15% among 420,000; Potency, µM (series often up to 46.2 µM), inactives show top-dose activity change, negative = growth inhibition, usual class: inhibitors; DT40 Tdp1-/- hTDP1 cells, no CPT, ATP luminescence, 48 h; also: potency is read from the fitted curve at half-maximal effect; nearly all actives have a fitted effect of over 55% in size
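Cells were dispensed at 400 per well, compounds added by pin tool, plates incubated ≥48 hr at 37 °C, then CellTiter-Glo added for 30 min at room temperature before luminescence reading. Line: DT40 Tdp1-/- complemented with hTDP1; camptothecin omitted.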
HT1080 IDH1KD tx = HT-1080 IDH1 knockdown cell toxicity (counter line). HT-1080 IDH1 knockdown viability, ATP luminescence, 48 h. Potency, µM (doses to about 46.1 µM), for inactives: top-dose activity, negative = toxicity, usual class: cytotoxic. hit rate 2% among 360,000. AID 686971;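 also: potency is read from the fitted curve at half-maximal effect; 0% = DMSO wells and -100% = cell-free medium wells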
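CellTiter-Glo luminescence after 48 h compound exposure at 37 degrees C of IDH1-knockdown HT-1080 cells in 5% FBS RPMI. %Activity scaled between DMSO wells and cell-free media wells, with curves fitted and assigned curve classes.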
HT1080NT lethal = kills 2HG-producing HT-1080-NT fibrosarcoma cells | HT-1080-NT fibrosarcoma viability, CellTiter-Glo ATP luminescence, 48 h | Potency, µM (doses to about 46.1 µM), for the others: top-dose activity, negative = less viability, hits mostly cytotoxic | hit rate 1.6% among 360,000 | AID 686970;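 also: NT is the 2HG producing partner of a matched IDH1 knockdown line; potency is read from the fitted curve at half-maximal effect; 0% = DMSO-treated cells and -100% = media-only wells without cells; nearly all actives have a fitted effect of over 55% in size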
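Viability of the 2HG-overproducing fibrosarcoma line after 48 hours of compound exposure at 37 degrees C was determined by luminescence with CellTiter-Glo, and concentration-effect curves were then fitted and categorized.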
The depositor's hits bear a star; ? = inconclusive; / = not tested or not shown; [ ] = another dose, or the depositor's remark. This is a sample that favours compounds with a hit; in the whole collection about 19% have one here. Unless noted, calls follow the shape of the dose curve; as a rule, active = well fitted curve in the direction sought with a large enough effect; inconclusive = small, poorly fitted or top-dose-only effect, or another doubt; inactive = no such curve, though single readings can be large; an effect the other way counts as inactive or inconclusive. Unless noted, % is scaled to controls: 0 for no effect and ±100 for the full control effect.

SMILES	TDP1 cell CPT	IL1B secr inh	DT40 TDP1 no CPT	HT1080 IDH1KD tx	HT1080NT lethal
CCOc1ccc(CC(=O)Nc2cccc(-c3ccc4nnc(C)n4n3)c2)cc1	?	-12	?	-13%	-5%
CCOC(=O)C1=C(C)N=c2s/c(=C\c3cccn3C)c(=O)n2C1c1cccc(OC)c1OC (stereo unspecified)	?	-6	21µM*	-2%	4%
CC(=O)OCc1c(-c2ccccc2)c2cc([N+](=O)[O-])ccc2n1C	3.7µM*	26	1.8µM*	-28%	-19%
COc1cccc(Oc2cn[nH]c2-c2ccc(O)cc2O)c1	9.2µM*	15	?	?	?
COc1cc(-c2cc(C(=O)Nc3ccccc3N3CCOCC3)c3ccccc3n2)cc(OC)c1OC	18µM*	-67*	21µM*	9%	1%
Cc1cccc(OCC(=O)Nc2ccncc2)c1C	12µM*	-6	8.2µM*	?	-4%
O=C(CCn1c(=S)oc2ccccc21)N1CCCCC1	7%	0	-11%	2%	22%
Cc1cc2c(cc1C)N(C(=O)CCl)CC(=O)N2	2.3µM*	-65*	2.6µM*	23µM*	?
O=C(C[C@H]1CC[C@@H]2[C@H](COC[C@@H](O)CN2Cc2ccc(Cl)cc2)O1)NCCc1ccccc1	-28%	-11	?	-1%	-2%
NS(=O)(=O)c1cccc(NC(=O)CSc2nc3ccccc3c(=O)n2CC2CCCO2)c1 (stereo unspecified)	-16%	-1	-16%	-11%	-12%
CCNc1ncc2nc(-c3cccs3)c(=O)n(Cc3ccc(F)cc3)c2n1	0%	/	0%	/	/
N#Cc1ccc(-c2nc3ccc(Br)cn3c2Cc2ccsc2)cc1	-100%	-19	-99%	7%	-1%
Cc1nn(C)c(Cl)c1C(N)=O	-19%	11	2%	17%	11%
CCOc1ccc(CN=C(N)N=C(N)N)cc1Cl	12µM*	-21	5.8µM*	-23%	-29%
COc1ccc(N(CC(=O)NCc2ccncc2)S(=O)(=O)c2ccc(C)c([N+](=O)[O-])c2)cc1	?	-5	11%	-10%	-5%
N=C(N)c1ccc(OCCCOc2ccc(C(=N)N)cc2Br)c(Br)c1	4.7µM*	/	3.8µM*	/	/
O=C(NC1CCCC1)C(c1ccccc1)N(Cc1ccc(F)cc1)C(=O)c1csnn1 (stereo unspecified)	-14%	-4	-8%	-4%	3%
Cc1cc(/N=C/C=C2/N(C)c3ccccc3C2(C)C)n(CCC#N)n1	8.2µM*	?	6.5µM*	?	-26%
CCN(C(=O)CSc1nc2scc(-c3ccccc3)c2c(=O)n1N)C1CCS(=O)(=O)C1 (stereo unspecified)	?	0	?	9%	5%
O=C1/C(=C/c2ccccn2)COc2ccccc21	2.1µM*	9	4.6µM*	-14%	-21%
Cn1c(Nc2ccc(Cl)cc2F)nc2cc(-c3ccccc3)sc2c1=O	?	102	?	1%	18%
CC(C)N(C(=O)[C@H]1C[C@H](CC(=O)NCC23CC4CC(CC(C4)C2)C3)C(=O)N2CCc3c([nH]c4ccc(Cl)cc34)[C@]12C)C(C)C	18µM*	-75*	13µM*	?	?
CC(C)C[C@H]1CN([C@@H](Cc2ccccc2)CN2CCC[C@H]2CN2C(=O)C(=O)NC[C@@H]2Cc2ccc(O)cc2)C(=O)C(=O)N1CCc1ccccc1	?	-4	?	?	-37%
COc1cc2oc(=O)c(CC(=O)NCc3ccc(OC)c(OC)c3)c(C)c2cc1Cl	-12%	/	?	/	/
O=C(c1ccc(Cl)c(S(=O)(=O)N2CCOCC2)c1)N(Cc1ccco1)Cc1cccs1	?	-3	?	10%	6%
SMILES	TDP1 cell CPT	IL1B secr inh	DT40 TDP1 no CPT	HT1080 IDH1KD tx	HT1080NT lethal
c1ccc(Oc2ccccc2-c2cc(NCCc3cccnc3)n3nccc3n2)cc1	18µM*	17	?	1%	?
N#CCCCN1C(=O)C(=C(C#N)C#N)c2ccccc21	16µM*	-3	?	-2%	-7%
O=[N+]([O-])c1ccc(S(=O)Cc2ccccc2)c([N+](=O)[O-])c1 (stereo unspecified)	0.46µM*	-101*	0.58µM*	16µM*	16µM*
COc1ccc(CCn2c(=O)c3ccccc3n(CC(=O)Nc3cccc(C)c3)c2=O)cc1OC	-11%	/	-15%	/	/
CCOc1ccc(NC(=O)C(=O)NCCN2CCN(S(=O)(=O)c3ccc(C)cc3)CC2)cc1	?	0	9.2µM*	-12%	2%
CC1=C(C(=O)N2CCCCCC2)CC(CC(=O)NC(c2ccccc2)c2ccccc2)C(=O)N1CCC1=CCCCC1 (stereo unspecified)	21µM*	?	16µM*	?	?
Cn1nnnc1SCCNC/C=C/c1ccccc1	-29%	20	-9%	-9%	4%
COc1ccccc1NC(=O)CC(c1ccc(OC(C)C)cc1)c1ccccc1OC (stereo unspecified)	16µM*	10	21µM*	7%	10%
O=[N+]([O-])c1ccc(/C=C/c2ccncc2)cc1	?	?	13µM*	-8%	1%
COc1c(/C=N/Nc2nc(N3CCCCC3)nc(N3CCCCC3)n2)cccc1[N+](=O)[O-]	?	-17	?	1%	15%
Cc1ccc(CSCC(=O)N/N=C/c2sccc2C)cc1	-16%	5	-19%	-13%	-7%
O=C(COc1ccccc1)N(Cc1cccnc1)c1nc2ccc(F)cc2s1	1%	/	-12%	/	/
N=c1n(CC(=O)c2ccc(Br)s2)c2ccccc2n1Cc1ccccc1	5.2µM*	-104*	4.6µM*	-3%	-1%
COc1ccc2[nH]c3c(c2c1)CCN1C(=O)C(CC(=O)NCCN2CCOCC2)C[C@H](C(=O)N2CCCCC2)[C@@]31CCc1ccccc1 (stereo partly specified)	?	3	?	5%	13%
Cc1ccccc1-n1sc2cc(F)ccc2c1=O	1.8µM*	-105*	2.6µM*	21µM*	18µM*
Cc1cc(C)cc(Nc2cc(=O)n(C3CCCCC3)c(=O)[nH]2)c1	?	22	18µM*	?	?
CCCCNC(=O)C1CCN(c2nc3ccc(C)cc3[nH]2)CC1	-26%	/	-21%	/	/
O=C1CCCc2[nH]c3cccc(/C(=C/c4ccccc4)c4ccccc4)c3c21	?	-1	18µM*	-7%	-17%
COc1cc(C)nc(OCCNC(=O)COc2ccc(Cl)cc2C)n1	16µM*	-2	21µM*	-7%	0%
COc1ccc(Cl)cc1NC(=O)CSc1nnc(CN2CCOCC2)n1-c1ccc(Cl)cc1	16µM*	0	21µM*	-26%	2%[9.24 µM]
CC1(C)CC2CC(C)(CN2S(=O)(=O)c2ccc(C(=O)Nc3ccc(S(=O)(=O)N4CCOCC4)cc3)cc2)C1 (stereo unspecified)	3.7µM*	37	5.2µM*	?	?
Cc1nn(C)cc1CN(C)S(=O)(=O)c1cccc([N+](=O)[O-])c1	?	0	?	-10%	-9%
Cc1cccc(C)c1Nc1c(-c2ccccc2Cl)nc2cnccn12	?	/	21µM*	/	/
